Bioassay records (PubChem BioAssay)
PAFAH1B2 inh = PAFAH1B2 (human) inhibition. P68402. recombinant PAFAH1B2, FP-rhodamine activity probe, fluorescence polarization. inhibition, % at 3.39 µM. 340,000 compounds, 1.2% hits. AID 492953;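 active = inhibition above the mean of all tested compounds plus 3 SD, cut at about 24% in these data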
PAFAH2 FP inh = PAFAH2 (human) inhibition; 340,000 compounds, 0.99% hits; inhibition, % at 3.39 µM; AID 492956; recombinant PAFAH2, FP-rhodamine activity probe, fluorescence polarization;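 active = inhibition above the mean over all tested compounds plus 3 SD, cut at about 30% in these data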;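 note: inhibitors block probe labeling of enzyme so polarization drops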
pPAFAH FP inh = pPAFAH (human) enzyme inhibition; Q13093; recombinant pPAFAH, FP-rhodamine probe fluorescence polarization; inhibition, % at 3.39 µM; 330,000 compounds, 1.5% hits;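 active = inhibition above the mean inhibition across the screen plus 3 SD, cut at about 25% in these data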;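 note: inhibitors block binding of the rhodamine activity-based probe so polarization drops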
ATG4B inh = blocks human ATG4B protease cleavage of LC3 substrate | Q9Y4P1 | ATG4B cleavage of LC3-PLA2, NBD-HPC fluorescence, 1 h | inhibition, % at 8.33 µM | 340,000 compounds, 0.51% hits; in the data active = inhibition above about 40%
DAGLB inhibitor = blocks human DAGLB lipase activity. Q8NCG7. HEK293T DAGLB membrane lysate, EnzChek fluorogenic substrate. inhibition, % at 5.17 µM. 340,000 compounds, 0.059% hits. AID 504411; in the data active = inhibition above about 34%
Target sequence (Q8NCG7 whole entry, looked up): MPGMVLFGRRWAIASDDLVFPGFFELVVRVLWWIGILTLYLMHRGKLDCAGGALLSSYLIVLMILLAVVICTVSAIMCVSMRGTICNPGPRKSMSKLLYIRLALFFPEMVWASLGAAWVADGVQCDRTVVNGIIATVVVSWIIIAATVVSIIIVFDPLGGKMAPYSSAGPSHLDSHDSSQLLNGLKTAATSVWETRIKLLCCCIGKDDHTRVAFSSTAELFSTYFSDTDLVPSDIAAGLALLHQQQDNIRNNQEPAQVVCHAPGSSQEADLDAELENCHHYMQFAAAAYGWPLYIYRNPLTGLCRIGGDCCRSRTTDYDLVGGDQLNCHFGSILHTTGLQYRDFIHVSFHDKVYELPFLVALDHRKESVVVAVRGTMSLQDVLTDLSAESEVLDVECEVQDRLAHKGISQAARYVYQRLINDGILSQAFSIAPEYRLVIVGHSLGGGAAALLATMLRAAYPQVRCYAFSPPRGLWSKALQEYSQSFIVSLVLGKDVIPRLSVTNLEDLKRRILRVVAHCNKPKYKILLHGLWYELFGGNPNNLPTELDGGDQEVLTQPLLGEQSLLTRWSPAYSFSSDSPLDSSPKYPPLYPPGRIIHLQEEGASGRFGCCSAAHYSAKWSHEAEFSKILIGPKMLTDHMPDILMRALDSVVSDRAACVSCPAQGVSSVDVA
PAFAH1B3 inh = inhibitors of human PAFAH1B3; AID 492972; recombinant PAFAH1B3, FP-rhodamine probe, fluorescence polarization; inhibition, % at 3.39 µM; Q15102; 340,000 compounds, 0.28% hits;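 active = inhibition above the screen-wide average of all tested compounds plus 3 SD, cut at about 25% in these data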
pPAFAH confirm = pPAFAH (human) inhibition, confirmed; shares compounds with pPAFAH FP inh; recombinant pPAFAH, FP-Rh probe fluorescence polarization; inhibition, % at 3.39 µM; 2,300 compounds, 72% hits;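 active = mean inhibition of the triplicate above the hit cutoff set for the earlier primary screen, cut at about 25% in these data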
Numbers stand for hits; – = inactive; · = no result given. Only some compounds are listed: those with a hit (about 3% of all), similar ones and a draw of the others.

SMILES | PAFAH1B2 inh | PAFAH2 FP inh | pPAFAH FP inh | ATG4B inh | DAGLB inhibitor | PAFAH1B3 inh | pPAFAH confirm
CC(=O)N1CCN(C(=O)c2ccc(C(=O)c3ccccc3)cc2)CC1 | – | – | – | – | – | – | ·
S=c1[nH]nc(Cc2cccc3ccccc23)o1 | – | – | – | – | – | – | ·
CCCCNc1c2c3c(cccc3n(C)c1=O)C(=O)c1ccccc1-2 | 53 | 75 | 43 | – | – | 63 | 48
CCCn1c(NC(=O)c2ccccc2)nc2ccccc21 | – | – | – | – | – | – | ·
COC(=O)c1ccc(CN2CCC(n3nccc3NC(=O)C3CCCC3)CC2)cc1 | – | – | – | – | – | – | ·
O=C(O)COc1ccccc1/C=N/NC(=O)c1cc2ccccc2cc1O | – | – | 43 | – | – | – | –
C=CCN=c1scc(-c2ccco2)n1/N=C/c1ccc(O)c(O)c1O | – | – | 49 | – | – | – | 68
O=S(=O)(c1cc(O)ccc1O)c1cccc2c(S(=O)(=O)c3cc(O)ccc3O)cccc12 | – | – | 41 | – | – | – | 29
Cc1cccc(N2CCN(C(=O)c3ccc(CS(=O)Cc4cccc(Cl)c4)o3)CC2)c1C (stereo not drawn) | – | – | 43 | – | – | – | –
Cc1ccccc1NC(=O)CSc1n[nH]c(-c2ccco2)n1 | – | – | – | – | – | – | ·
CC(C)CNC(=O)C1Nc2ccccc2C2C=CCC12 (stereo not drawn) | – | – | – | – | – | – | ·
CCN(CC(=O)NC(C)(C)C)C(=O)C(c1ccccc1)c1ccccc1 | – | – | – | – | – | – | ·
N#CC1=C(N)C2=C(N3CCCCC3)CCCC2C1(C#N)C#N (stereo not drawn) | 26 | 40 | 38 | – | – | 46 | –
CN1CCN(Cc2cc(=O)oc3cc4c(cc23)CCC4)CC1 | – | – | 37 | – | – | – | –
CCOC(=O)c1ccccc1NC(=O)COC(=O)c1ccc(C)c(S(=O)(=O)N2CCOCC2)c1 | – | – | – | – | – | – | ·
OCc1nc2ccccc2n1CCCCOc1ccccc1 | – | – | – | – | – | – | ·
COc1ccc(/C(N)=N/OC(=O)CCCN2C(=O)c3ccccc3C2=O)cc1OC | – | – | – | – | – | – | ·
Cc1ccc(C2=NS(=O)(=O)N(C)C(C(=O)NCc3cccs3)=C2)cc1 | – | – | – | – | – | – | ·
CCc1c(C)nc2ncnn2c1N1CCCC(C(=O)NCc2ccco2)C1 (stereo not drawn) | – | – | 57 | – | – | – | –
O=C1/C(=C/C=C/c2ccco2)SC(=S)N1c1ccc(O)cc1 | – | – | 83 | – | – | – | 41
O=C(c1ccccc1)c1nn(-c2ccccc2)c2nnc(Cc3ccccc3)c(=O)n12 | – | – | 41.0 | – | – | – | 30.2
CCNc1c2c3c(cccc3n(C)c1=O)C(=O)c1ccccc1-2 | · | · | 53 | – | · | · | 45
CCCCCC(=O)Cc1cc(O)cc2c1C(=O)Oc1cc(O)c(C(=O)O)c(CCCCC)c1O2 | · | · | 43.1 | – | · | · | 59.3
COc1cc(C(=O)N(Cc2ccccc2)c2cccc(C)c2)ccc1OC(F)F | – | – | – | – | – | – | ·
COCCNC(=O)/C(C#N)=C/c1cc(C)n(C2CCCCC2)c1C | – | – | – | – | – | – | ·
SMILES | PAFAH1B2 inh | PAFAH2 FP inh | pPAFAH FP inh | ATG4B inh | DAGLB inhibitor | PAFAH1B3 inh | pPAFAH confirm
COc1ccc(S(=O)(=O)CC(=O)c2cc3cc(Br)ccc3oc2=O)cc1 | – | – | 37.4 | – | – | – | 32.6
O=C(NCc1ccccc1)Nc1cccn(Cc2ccccc2Cl)c1=O | – | – | – | – | – | – | ·
O=C1c2nc3cc(-c4ccco4)[nH]n3c(=O)c2CN1Cc1ccccc1 | · | · | 35.4 | – | · | · | –
COc1ccc(/C=C/c2n[nH]c(=O)c(C#N)c2C)cc1 | – | – | – | – | – | – | ·
CSCCC(NC(=O)c1ccccc1)C(=O)N(C)CC(=O)Nc1ccc(N2CCOCC2)cc1 (stereo not drawn) | – | – | 36 | – | – | – | 32
COCCNC(=O)/C(C#N)=C/c1cc(C)n(-c2ccc(C)cc2)c1C | – | – | 55 | – | – | – | 52
CCCCc1ccc(NC(=O)CSCc2cc(=O)[nH][nH]2)cc1 | – | – | 36.3 | – | – | – | –
CCOc1cc(OCC)cc(C(=O)O)c1 | – | – | – | – | – | – | ·
O=C(CSCc1n[nH]c(=O)[nH]1)NCCOc1cccc(Oc2ccccc2)c1 | – | – | 36.0 | – | – | – | –
CC(=O)c1ccc(N2CCN(C(=S)NCCCN(C)C)CC2)cc1 | – | – | – | – | – | – | ·
O=C(CCn1ccnc1)Nc1ccc2ccccc2c1 | – | – | – | – | – | – | ·
Cc1nn(-c2ccccc2)c(/N=C/c2ccccc2O)c1-c1ccccc1 | – | – | 34.5 | – | – | – | –
Cc1nc(N)sc1N=Nc1ccccc1C(F)(F)F | – | – | 42 | – | – | – | 30
CC(C)C(C(=O)O)N1C(=O)/C(=C/C=C/c2ccco2)SC1=S (stereo not drawn) | – | 61 | 78 | 65 | – | – | 54
Cc1cccc(C)c1NC(=O)CSc1nnc(-c2ccco2)c(-c2ccco2)n1 | – | 45 | 58 | – | – | – | –
Cc1cc(/C=C2\SC(=S)NC2=O)c(C)n1-c1ccc(O)cc1 | – | – | 35 | – | – | – | 45
Cn1cccc1/C=N/NC(=O)c1cc2ccccc2cc1O | – | – | 51 | – | – | – | –
CCOC(=O)C(=O)Nc1ccc(S(=O)(=O)Nc2nccs2)cc1 | – | – | – | – | – | – | ·
COC(=O)c1c(C)[nH]c(C(=O)OCc2csc(CC(=O)Nc3ccccc3C)n2)c1C | – | – | – | – | – | – | ·
Clc1ccccc1NN(Cc1ccncc1)c1ccccc1Cl | · | · | · | · | – | · | ·
CC(C)(C)c1ccc(C(=O)CC(=O)c2cc(Cl)ccc2O)cc1 | – | – | – | – | – | – | ·
O=C(CN1C(=O)/C(=C/c2ccco2)SC1=S)NC1CCS(=O)(=O)C1 (stereo not drawn) | – | – | 38 | – | – | – | –
Nc1ccccc1O | – | – | – | – | – | – | ·
O=C(Nc1ccc(S(=O)(=O)Nc2ccccc2)cc1)C1COc2ccccc2O1 (stereo not drawn) | – | – | 40 | – | – | – | 35
O=C(O)C1Nc2c(Cl)cc(Cl)c(Cl)c2C2C=CCC12 (stereo not drawn) | – | 54.5 | 41.0 | – | – | – | 33.2
CCOC(=O)C(C(C)=O)c1c(Br)c(O)c(O)c2c(C(=O)c3ccc(C)cc3)coc12 (stereo not drawn) | – | – | 47 | – | – | – | 35
Cc1cc(C)cc(NC(=O)CSc2nc3nc(C)cc(C)n3n2)c1 | – | – | – | – | – | – | ·
